The campaign covered roughly 5,500 compounds. About 2,000 (36%) were called active. Inconclusive results (about 18%) are left out. Some of the results follow. Values without a mark were called inactive. No stated cut-off is given here; in the data, active means normalized growth mostly below about 0.91 (no sharp cut-off); inconclusive means no clear call, values can overlap the other calls; inactive means mostly above about 0.92.
Experiment: chemical genetic growth profiling, strain panel (AID 1159580);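 further: tested at 20 µM; growth read once vehicle control cultures reached saturation at 30 °C; 1 = growth at the plate median or of vehicle wells; lower values mean less growth of the strain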
Details: S. cerevisiae deletion strains, growth OD
[1] = locus YAL040C, strain CLN3, active compounds read low
[2] = locus YER002W, strain NOP16, active compounds read low
[3] = locus YMR307W, strain GAS1, active compounds read low
[4] = locus YNL175C, strain NOP13, active compounds read low
[5] = locus YNL197C, strain WHI3, active compounds read low
[6] = locus YNL224C, strain SQS1, active compounds read low
[7] = locus YOR083W, strain WHI5 (second series), active compounds read low

SMILES | normalized growth [1] | normalized growth [2] | normalized growth (locus YGR078C, strain PAC10, active compounds read low) | normalized growth [3] | normalized growth [4] | normalized growth [5] | normalized growth [6] | normalized growth [7] | normalized growth (locus YCL061C, strain MRC1 (second series), active compounds read low) | normalized growth (locus YDR150W, strain NUM1, active compounds read low) | normalized growth (locus YDR363W, strain ESC2, active compounds read low) | normalized growth (locus YGR229C, strain SMI1, active compounds read low) | normalized growth (locus YJR075W, strain HOC1, active compounds read low) | normalized growth (locus YNL153C, strain GIM3, active compounds read low) | normalized growth (locus YNL322C, strain KRE1, active compounds read low) | normalized growth (locus YPL055C, strain LGE1, active compounds read low)
COc1ccc2c(c[n+](C)c3c4cc5c(cc4ccc23)OCO5)c1OC | 0.583 (active) | 0.58 (active) | 0.496 (active) | 0.131 (active) | 0.519 (active) | 0.69 (active) | 0.255 (active) | 0.175 (active) |  |  |  |  |  |  |  | 
COc1ccc2c(c1OC)C(=O)O[C@@H]2[C@H]1c2c(cc3c(c2OC)OCO3)CCN1C | 0.984 | 0.985 |  | 0.991 | 1 | 1.01 | 1 | 1.01 | 1 | 1 | 0.998 | 0.998 | 1 | 1.01 | 0.994 | 0.99

Source: PubChem BioAssay AID1159580 (chemical genetic matrix, 2015)
